Reference: ChEMBL document CHEMBL3988442, “University of Dundee, Small-Polar-MMV Screening Library” (2021)
For some assays here: Potency and affinity values are given separately.

Columns and labels:
Set-up in all cases: scale not given: direction of the effect not stated beside the values
[1] = molecular target: Protein translocase subunit SecA (Escherichia coli (strain K12)) (UniProt P10408); experiment: Assay to Identify E. coli SecA ATPase Inhibitors; type: functional; details: 30 µM
[2] = molecular target: T1, Ubiquitin-activating enzyme e1, putative (Leishmania donovani (strain BPK282A1)) (UniProt E9BSI1); experiment: Leishmania donovani Ubiquitin Activating Enzyme (LdE1); type: functional; details: 30 µM
T1 sequence (whole entry): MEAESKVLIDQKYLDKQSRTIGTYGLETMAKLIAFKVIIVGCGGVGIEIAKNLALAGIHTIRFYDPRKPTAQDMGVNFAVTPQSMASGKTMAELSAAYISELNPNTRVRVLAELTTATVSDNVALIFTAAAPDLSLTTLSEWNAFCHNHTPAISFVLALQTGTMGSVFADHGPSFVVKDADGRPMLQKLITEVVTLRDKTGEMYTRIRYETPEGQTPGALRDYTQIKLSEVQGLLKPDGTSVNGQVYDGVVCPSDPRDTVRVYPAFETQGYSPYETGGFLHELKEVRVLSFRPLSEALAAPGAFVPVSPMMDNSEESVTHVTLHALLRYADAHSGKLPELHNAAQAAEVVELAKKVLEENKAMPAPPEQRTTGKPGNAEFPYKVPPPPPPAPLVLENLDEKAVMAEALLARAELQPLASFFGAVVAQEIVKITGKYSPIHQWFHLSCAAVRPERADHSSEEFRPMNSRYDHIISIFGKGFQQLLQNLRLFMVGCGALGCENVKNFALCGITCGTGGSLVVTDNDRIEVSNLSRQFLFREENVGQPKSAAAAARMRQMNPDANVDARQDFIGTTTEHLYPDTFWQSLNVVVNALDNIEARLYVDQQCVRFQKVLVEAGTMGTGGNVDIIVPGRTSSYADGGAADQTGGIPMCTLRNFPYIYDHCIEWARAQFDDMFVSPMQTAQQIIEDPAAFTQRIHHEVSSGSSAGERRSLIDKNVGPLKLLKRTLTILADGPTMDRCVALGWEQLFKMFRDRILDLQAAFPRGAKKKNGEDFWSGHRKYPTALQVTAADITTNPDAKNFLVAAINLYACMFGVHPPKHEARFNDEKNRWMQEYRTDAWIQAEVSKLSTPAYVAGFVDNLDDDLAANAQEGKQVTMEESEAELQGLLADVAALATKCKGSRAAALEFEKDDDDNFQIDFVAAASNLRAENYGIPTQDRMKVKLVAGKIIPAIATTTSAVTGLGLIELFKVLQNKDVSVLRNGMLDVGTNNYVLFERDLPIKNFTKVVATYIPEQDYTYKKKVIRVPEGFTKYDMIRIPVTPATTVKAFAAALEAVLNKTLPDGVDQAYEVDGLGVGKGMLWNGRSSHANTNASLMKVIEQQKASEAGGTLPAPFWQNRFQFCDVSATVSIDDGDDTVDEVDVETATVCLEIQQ

[3] = molecular target: AMP-activated protein kinase, AMPK (Homo sapiens) (UniProt P54646+O43741+P54619+Q9UGJ0+Q9Y478+Q13131+Q9UGI9); experiment: AMP-dependent Kinase enzyme assay. An in vitro enzyme assay that detects ADP turnover that is directly proportional to AMPK activity. This uses naive AMPK that is activated during the assay with MK-8722; type: functional; details: 30 µM
[4] = molecular target: Sialic acid-binding Ig-like lectin 9 (Homo sapiens) (UniProt Q9Y336); experiment: Hs-Siglec9 ALPHAscreen SOP 20170721; details: 10 µM
Chain of Sialic acid-binding Ig-like lectin 9 (Homo sapiens) (Q9Y336 whole entry): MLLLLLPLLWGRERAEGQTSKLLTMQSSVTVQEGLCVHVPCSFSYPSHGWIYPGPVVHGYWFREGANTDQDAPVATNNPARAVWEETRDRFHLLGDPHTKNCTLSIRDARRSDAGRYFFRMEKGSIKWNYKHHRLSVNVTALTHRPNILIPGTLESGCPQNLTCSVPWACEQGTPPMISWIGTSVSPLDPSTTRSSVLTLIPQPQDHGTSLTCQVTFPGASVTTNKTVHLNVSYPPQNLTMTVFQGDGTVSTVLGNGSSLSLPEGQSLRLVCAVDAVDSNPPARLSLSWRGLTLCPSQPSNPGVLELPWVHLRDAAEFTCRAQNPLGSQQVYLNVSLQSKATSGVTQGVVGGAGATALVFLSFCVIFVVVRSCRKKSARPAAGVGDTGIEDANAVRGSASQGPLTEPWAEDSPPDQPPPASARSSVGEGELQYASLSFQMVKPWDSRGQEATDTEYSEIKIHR

Trypanosoma cruzi = experiment: Trypanosoma cruzi phosphomannomutase and mannose-1-phosphate guanylyltransferase assay; type: functional; details: 10 µM
[5] = molecular target: T2, Arginase-2, mitochondrial (Homo sapiens) (UniProt P78540); experiment: in vitro enzyme assay to detect the production of urea directly proportional to the activity of Arginase II; type: functional; details: 33.3 µM; also: in the data most compounds retested in dose-response had high values
T2 sequence (whole entry): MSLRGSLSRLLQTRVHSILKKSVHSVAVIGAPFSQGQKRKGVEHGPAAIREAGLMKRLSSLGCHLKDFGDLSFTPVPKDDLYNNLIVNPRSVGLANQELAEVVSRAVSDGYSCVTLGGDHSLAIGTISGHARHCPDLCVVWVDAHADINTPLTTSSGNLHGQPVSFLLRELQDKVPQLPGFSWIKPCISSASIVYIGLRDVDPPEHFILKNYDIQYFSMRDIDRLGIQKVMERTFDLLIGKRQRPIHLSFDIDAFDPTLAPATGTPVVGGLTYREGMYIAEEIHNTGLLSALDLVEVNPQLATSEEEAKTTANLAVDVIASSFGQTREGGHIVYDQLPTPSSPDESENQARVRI

[6] = molecular target: T3, Proteasome subunit beta (Trypanosoma cruzi) (UniProt O96673); experiment: Trypanosoma cruzi proteasome chymotrypsin-like activity (TcProtChymo) assay.; also: in the data most compounds retested in dose-response had high values; type: functional; details: 9.37 µM
T3 sequence (whole entry): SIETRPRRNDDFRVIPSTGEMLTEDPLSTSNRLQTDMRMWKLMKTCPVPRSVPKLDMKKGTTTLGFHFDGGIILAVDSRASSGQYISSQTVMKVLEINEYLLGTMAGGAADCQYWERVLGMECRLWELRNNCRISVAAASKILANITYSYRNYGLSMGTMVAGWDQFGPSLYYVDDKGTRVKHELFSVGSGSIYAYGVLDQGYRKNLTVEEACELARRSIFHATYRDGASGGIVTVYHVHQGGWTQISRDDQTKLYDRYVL

Homo sapiens = organism: Homo sapiens; experiment: To identify inhibition of the IFN signalling (Jak-Stat) pathway via expression of an eGFP reporter gene under the control of an IFN-stimulated response element (ISRE) containing MxA promoter.; type: functional; details: 30 µM
[7] = molecular target: T4, Tyrosyl-tRNA synthetase, putative (Trypanosoma cruzi (strain CL Brener)) (UniProt Q4DSP6); experiment: Trypanosoma cruzi tyrosyl tRNA synthetase (TcYRS) _High Tyrosine SOP; type: functional; details: 30 µM; also: in the data most compounds retested in dose-response had high values
T4 sequence (whole entry): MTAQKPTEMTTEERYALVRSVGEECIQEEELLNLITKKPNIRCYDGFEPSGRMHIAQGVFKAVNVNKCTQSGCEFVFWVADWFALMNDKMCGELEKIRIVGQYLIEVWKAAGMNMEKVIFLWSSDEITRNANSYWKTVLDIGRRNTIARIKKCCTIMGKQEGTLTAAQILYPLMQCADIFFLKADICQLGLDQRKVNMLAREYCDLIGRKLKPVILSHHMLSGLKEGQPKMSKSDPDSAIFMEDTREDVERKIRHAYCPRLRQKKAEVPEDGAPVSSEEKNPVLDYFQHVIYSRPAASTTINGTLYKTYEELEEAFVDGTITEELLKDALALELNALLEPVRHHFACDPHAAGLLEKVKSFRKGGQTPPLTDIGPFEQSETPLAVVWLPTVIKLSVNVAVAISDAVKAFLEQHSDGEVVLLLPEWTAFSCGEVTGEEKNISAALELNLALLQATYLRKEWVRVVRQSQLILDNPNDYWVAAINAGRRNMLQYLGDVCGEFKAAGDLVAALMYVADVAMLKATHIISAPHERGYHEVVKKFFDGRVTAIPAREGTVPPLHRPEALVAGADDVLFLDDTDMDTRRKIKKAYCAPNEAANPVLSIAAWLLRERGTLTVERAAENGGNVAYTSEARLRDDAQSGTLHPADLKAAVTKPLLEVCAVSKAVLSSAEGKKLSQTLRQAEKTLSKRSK

[8] = molecular target: T4, Tyrosyl-tRNA synthetase, putative (Trypanosoma cruzi (strain CL Brener)); experiment: Trypanosoma cruzi tyrosyl tRNA synthetase (TcYRS) SOP; type: functional; details: 30 µM
[9] = molecular target: Chromo domain-containing protein 1 (Saccharomyces cerevisiae (strain ATCC 204508 / S288c) (Baker's yeast)) (UniProt P32657); experiment: ScCHD-1 Enzyme Inhibition Assay; type: functional; details: 30 µM; also: in the data most compounds retested in dose-response had high values
Chain of Chromo domain-containing protein 1 (Saccharomyces cerevisiae (strain ATCC 204508 / S288c) (Baker's yeast)) (P32657 whole entry, the tested form may be a part): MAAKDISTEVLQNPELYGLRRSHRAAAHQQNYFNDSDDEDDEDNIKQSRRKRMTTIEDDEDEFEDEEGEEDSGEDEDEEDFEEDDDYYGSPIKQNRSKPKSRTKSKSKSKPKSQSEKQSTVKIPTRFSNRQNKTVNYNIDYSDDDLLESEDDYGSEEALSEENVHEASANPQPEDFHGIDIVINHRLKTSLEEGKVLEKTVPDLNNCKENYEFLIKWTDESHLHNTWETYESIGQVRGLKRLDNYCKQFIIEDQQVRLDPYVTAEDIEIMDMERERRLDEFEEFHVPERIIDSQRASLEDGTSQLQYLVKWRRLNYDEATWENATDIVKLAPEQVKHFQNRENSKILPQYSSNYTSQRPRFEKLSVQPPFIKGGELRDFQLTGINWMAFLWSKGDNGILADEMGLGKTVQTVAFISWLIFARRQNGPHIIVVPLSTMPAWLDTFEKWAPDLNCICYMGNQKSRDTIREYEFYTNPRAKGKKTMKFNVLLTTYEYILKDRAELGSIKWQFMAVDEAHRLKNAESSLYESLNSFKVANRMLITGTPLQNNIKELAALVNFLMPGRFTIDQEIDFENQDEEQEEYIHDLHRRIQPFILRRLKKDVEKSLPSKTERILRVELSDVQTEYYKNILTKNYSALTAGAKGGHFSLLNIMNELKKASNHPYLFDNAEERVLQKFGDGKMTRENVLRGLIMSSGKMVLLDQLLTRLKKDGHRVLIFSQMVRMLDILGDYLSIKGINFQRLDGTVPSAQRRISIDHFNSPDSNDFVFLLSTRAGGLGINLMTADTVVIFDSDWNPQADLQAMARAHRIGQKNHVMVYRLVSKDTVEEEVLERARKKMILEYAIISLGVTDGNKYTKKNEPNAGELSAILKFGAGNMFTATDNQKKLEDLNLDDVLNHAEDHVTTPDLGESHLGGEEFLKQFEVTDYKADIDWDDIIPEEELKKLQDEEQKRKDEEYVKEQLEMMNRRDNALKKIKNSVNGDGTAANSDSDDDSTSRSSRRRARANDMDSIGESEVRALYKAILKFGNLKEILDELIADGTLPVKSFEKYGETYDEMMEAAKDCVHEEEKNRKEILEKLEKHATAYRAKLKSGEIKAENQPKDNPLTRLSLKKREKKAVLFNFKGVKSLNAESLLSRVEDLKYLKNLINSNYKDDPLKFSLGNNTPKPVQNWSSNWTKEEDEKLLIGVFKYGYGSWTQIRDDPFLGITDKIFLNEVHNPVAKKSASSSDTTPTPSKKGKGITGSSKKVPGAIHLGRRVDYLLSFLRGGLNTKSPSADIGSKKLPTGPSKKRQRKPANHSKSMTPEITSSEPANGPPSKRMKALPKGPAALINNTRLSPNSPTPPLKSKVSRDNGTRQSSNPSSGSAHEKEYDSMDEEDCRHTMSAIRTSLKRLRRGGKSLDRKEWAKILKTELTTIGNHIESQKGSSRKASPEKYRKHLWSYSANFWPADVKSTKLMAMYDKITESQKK

Chain of Protein translocase subunit SecA (Escherichia coli (strain K12)) (P10408 whole entry): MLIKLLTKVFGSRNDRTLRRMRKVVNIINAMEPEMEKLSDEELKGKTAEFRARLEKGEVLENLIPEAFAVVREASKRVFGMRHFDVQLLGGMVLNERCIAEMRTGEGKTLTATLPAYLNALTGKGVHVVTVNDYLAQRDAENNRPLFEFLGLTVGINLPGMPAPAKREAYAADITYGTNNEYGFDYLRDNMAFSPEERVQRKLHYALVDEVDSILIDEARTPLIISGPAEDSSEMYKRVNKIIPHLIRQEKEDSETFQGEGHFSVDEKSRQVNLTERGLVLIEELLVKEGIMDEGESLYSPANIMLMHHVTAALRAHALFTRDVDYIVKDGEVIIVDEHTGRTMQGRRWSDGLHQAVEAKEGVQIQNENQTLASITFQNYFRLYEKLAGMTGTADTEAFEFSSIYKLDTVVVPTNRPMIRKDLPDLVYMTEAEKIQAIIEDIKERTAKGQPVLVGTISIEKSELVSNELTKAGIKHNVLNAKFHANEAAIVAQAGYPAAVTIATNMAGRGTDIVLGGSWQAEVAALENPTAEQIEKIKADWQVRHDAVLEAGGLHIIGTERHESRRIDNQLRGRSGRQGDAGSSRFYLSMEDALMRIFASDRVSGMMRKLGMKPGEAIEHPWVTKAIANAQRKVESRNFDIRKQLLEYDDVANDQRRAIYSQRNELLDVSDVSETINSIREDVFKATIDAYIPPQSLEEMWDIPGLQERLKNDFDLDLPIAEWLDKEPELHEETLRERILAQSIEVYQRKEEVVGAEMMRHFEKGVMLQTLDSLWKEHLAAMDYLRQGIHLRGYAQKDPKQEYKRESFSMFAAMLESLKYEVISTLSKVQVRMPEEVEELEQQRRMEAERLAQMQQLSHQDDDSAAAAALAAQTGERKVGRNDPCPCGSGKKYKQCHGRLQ

O=C(COc1ccc(C(F)(F)F)cc1)NS(=O)(=O)c1cccnc1
Percent Effect [1]: -0.269%
Percent Effect [2]: 0%
Percent Effect [3]: 4.15%
Percent Effect [4]: -3.63%
Percent Effect (Trypanosoma cruzi): -1.5%
Percent Effect [5]: 0.383%
Percent Effect [6]: 3.84%
Percent Effect (Homo sapiens): -6.19%
Percent Effect [7]: -1.47%
Percent Effect [8]: -4.88%
Percent Effect [9]: 4.47%

CSCCC(CO)NC(=O)c1sc(-c2ccccc2Cl)nc1C (stereo not given)
Percent Effect [1]: -3.21%
Percent Effect [2]: 4%
Percent Effect [3]: 7.64%
Percent Effect [4]: 6.5%
Percent Effect (Trypanosoma cruzi): -5.89%
Percent Effect [5]: -6.16%
Percent Effect [6]: 11.3%
Percent Effect (Homo sapiens): 6.86%
Percent Effect [7]: 1.06%
Percent Effect [8]: 7.69%
Percent Effect [9]: -4%

CCCN1CCN(C(=O)C(C)n2cc(Br)cn2)CC1 (stereo not given)
Percent Effect [1]: -1.59%
Percent Effect [2]: 15.6%
Percent Effect [3]: 5.22%
Percent Effect [4]: 7.33%
Percent Effect (Trypanosoma cruzi): 3.05%
Percent Effect [5]: -137%
Percent Effect [6]: 10.3%
Percent Effect (Homo sapiens): -2.4%
Percent Effect [7]: 7.53%
Percent Effect [8]: 21%
Percent Effect [9]: -7.35%

Cc1cnn(CC2CCCN2C(=O)c2cnc3n[nH]c(C)c3c2)c1 (stereo not given)
Percent Effect [1]: -6.55%
Percent Effect [2]: 16.5%
Percent Effect [3]: 0.256%
Percent Effect [4]: -4.46%
Percent Effect (Trypanosoma cruzi): 2.36%
Percent Effect [5]: 0.645%
Percent Effect [6]: 7.55%
Percent Effect (Homo sapiens): 2.33%
Percent Effect [7]: 3.12%
Percent Effect [8]: 20.2%
Percent Effect [9]: -32.5%

O=C(NCCc1ccccn1)C1=NN(c2ccccc2)C(=O)CN1
Percent Effect [1]: 0.741%
Percent Effect [2]: 15.2%
Percent Effect [3]: 0.826%
Percent Effect [4]: -11.6%
Percent Effect (Trypanosoma cruzi): -9.16%
Percent Effect [5]: 6.08%
Percent Effect [6]: 4.83%
Percent Effect (Homo sapiens): 11.7%
Percent Effect [7]: 2.46%
Percent Effect [8]: 13.9%
Percent Effect [9]: -1.69%

O=C(C1SCCc2sccc21)N1CCN(CCO)CC1 (stereo not given)
Percent Effect [1]: -6.92%
Percent Effect [2]: 16.2%
Percent Effect [3]: -1.14%
Percent Effect [4]: 33.4%
Percent Effect (Trypanosoma cruzi): 2.34%
Percent Effect [5]: 22.5%
Percent Effect [6]: 17.7%
Percent Effect (Homo sapiens): 11.7%
Percent Effect [7]: -3.96%
Percent Effect [8]: 15.8%
Percent Effect [9]: -3.8%

O=C(Nc1ccccc1OC(F)F)C1=NN(c2ccccc2)C(=O)CN1
Percent Effect [1]: -1.64%
Percent Effect [2]: 10.1%
Percent Effect [3]: -3.73%
Percent Effect [4]: -7.92%
Percent Effect (Trypanosoma cruzi): -3.87%
Percent Effect [5]: 3.04%
Percent Effect [6]: 8.11%
Percent Effect (Homo sapiens): 8.86%
Percent Effect [7]: -0.493%
Percent Effect [8]: 11.4%
Percent Effect [9]: -4.54%

CCS(=O)(=O)N(C)c1ccc(C(=O)N2CCCC(C)C2)cc1 (stereo not given)
Percent Effect [1]: -2.45%
Percent Effect [2]: 4.17%
Percent Effect [3]: -4.69%
Percent Effect [4]: 15.7%
Percent Effect (Trypanosoma cruzi): 3.4%
Percent Effect [5]: 0.883%
Percent Effect [6]: 0.351%
Percent Effect (Homo sapiens): 4.06%
Percent Effect [7]: -1.05%
Percent Effect [8]: 5.13%
Percent Effect [9]: -1.93%

CCc1nc(C2CCCN2CC(=O)Nc2c(C)nn(C)c2C)no1 (stereo not given)
Percent Effect [1]: -2.75%
Percent Effect [2]: 0%
Percent Effect [3]: -6.03%
Percent Effect [4]: -5.34%
Percent Effect (Trypanosoma cruzi): -0.979%
Percent Effect [5]: -0.455%
Percent Effect [6]: 7.81%
Percent Effect (Homo sapiens): 10.6%
Percent Effect [7]: 1.07%
Percent Effect [8]: 2.5%
Percent Effect [9]: 1.02%

CSCCCN1CCCC1c1noc(C)n1 (stereo not given)
Percent Effect [1]: -0.0492%
Percent Effect [2]: 13.2%
Percent Effect [3]: -11.1%
Percent Effect [4]: -5.04%
Percent Effect (Trypanosoma cruzi): 6.39%
Percent Effect [5]: 8.43%
Percent Effect [6]: 23.7%
Percent Effect (Homo sapiens): 19.4%
Percent Effect [7]: 14.2%
Percent Effect [8]: 21.9%
Percent Effect [9]: -9.94%
